The whole screen tested about 16,000 compounds, of which about 260 (1.6%) were called active. Entries that show only a call come without a potency. Inconclusive results (about 14%) are left out. This is one part of a sample in which actives are shown more often than they occur. The call rests on the fitted dose curve; in most records, active means well fitted inhibition curve with a large enough effect; inconclusive means small, poorly fitted or top-dose-only effect; inactive means no such curve, though single readings can be large or run the other way. A structure can be active in one record and inactive in another. Where a SMILES comes first, the peptide text is derived from it. Bridges are numbered along the chain shown (N, C = ends). [ ]: non-standard residue; d: D form. The star is where a group is joined. X4 = CC[C@H](C)CCCCC(=O)*; Dab = NCC[C@H](N)C(=O)O
Potency means the concentration at half of the fitted maximal effect.

Sequence of Rap guanine nucleotide exchange factor 4 (Homo sapiens) (Q8WZA2 whole entry, looked up): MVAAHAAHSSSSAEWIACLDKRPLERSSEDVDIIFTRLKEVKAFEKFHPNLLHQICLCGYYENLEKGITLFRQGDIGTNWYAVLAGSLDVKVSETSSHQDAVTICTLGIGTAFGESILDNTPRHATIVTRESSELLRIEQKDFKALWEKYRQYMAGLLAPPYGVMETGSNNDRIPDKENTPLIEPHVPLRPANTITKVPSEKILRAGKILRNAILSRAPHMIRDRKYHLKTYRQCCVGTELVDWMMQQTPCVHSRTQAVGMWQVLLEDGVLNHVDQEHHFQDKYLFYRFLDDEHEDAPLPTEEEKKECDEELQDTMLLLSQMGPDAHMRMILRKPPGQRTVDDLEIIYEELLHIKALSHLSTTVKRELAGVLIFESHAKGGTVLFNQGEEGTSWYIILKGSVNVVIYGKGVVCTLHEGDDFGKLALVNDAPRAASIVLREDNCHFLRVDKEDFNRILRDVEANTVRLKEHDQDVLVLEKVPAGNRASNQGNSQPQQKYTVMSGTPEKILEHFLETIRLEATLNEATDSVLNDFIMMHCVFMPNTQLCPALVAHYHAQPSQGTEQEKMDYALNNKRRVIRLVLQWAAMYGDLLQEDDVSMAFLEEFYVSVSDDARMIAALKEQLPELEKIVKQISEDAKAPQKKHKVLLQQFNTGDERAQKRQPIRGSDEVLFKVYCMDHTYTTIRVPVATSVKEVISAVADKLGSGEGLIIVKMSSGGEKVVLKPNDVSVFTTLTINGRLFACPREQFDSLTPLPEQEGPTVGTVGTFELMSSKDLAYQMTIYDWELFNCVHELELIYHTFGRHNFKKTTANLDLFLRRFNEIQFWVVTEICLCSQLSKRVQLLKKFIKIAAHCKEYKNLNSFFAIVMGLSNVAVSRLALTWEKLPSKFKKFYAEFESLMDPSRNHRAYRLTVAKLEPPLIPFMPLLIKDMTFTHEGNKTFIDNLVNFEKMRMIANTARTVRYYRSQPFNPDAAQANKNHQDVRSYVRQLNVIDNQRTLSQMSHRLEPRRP

This experiment addresses Rap guanine nucleotide exchange factor 4 (Homo sapiens) (UniProt Q8WZA2). Kind of experiment: Validation qHTS for antagonist of cAMP-regulated guanine nucleotide exchange factor 4 (EPAC2). Further: nearly all actives have a fitted effect of over 40% in size. The conditions noted are these: EPAC2 Rap1B BODIPY-GDP exchange, fluorescence; series mostly up to 112 µM. A digest of the protocol:
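Fluorescent exchange read-out: 100 nM EPAC2 with 250 nM RAP1B–BODIPY-GDP and 50 uM GDP; BODIPY-GDP release lowers fluorescence. Read at 480/540 nm every 5 min for 30 min at room temperature; normalized to 6.5 mM cAMP.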
Take `CNc1ncnc2ccc(-c3cccc(NS(C)(=O)=O)c3)cc12`: the Potency result is “inactive”.

In the case of `COc1ccccc1N1CCN(CCN2C(=O)c3ccccc3C(C)(C)C2=O)CC1`, the Potency entry was “inactive”.

Regarding `CCC(C)[C@@H](N)C(=O)O` (some centres not stated), the Potency result is “inactive”.

On to `CC(C)=CCC/C(C)=C/CC/C(C)=C/CC/C(C)=C/CO`, for which the Potency entry is “inactive”.

With `CC(=O)/C(C)=N\O`, the Potency result is “inactive”.

Turning to `CCCS(=O)(=O)NCc1c(C)ncc2c1CCN(C(=O)c1ccc(F)c(F)c1)C2`, the Potency entry was “inactive”.

For `CN(C)c1ncc2nc(-c3ccc(F)cc3)c(=O)n(Cc3ccc(F)cc3)c2n1`, the Potency result was “inactive”.

Consider `CC1(C)O[C@@H]2C[C@@H]3[C@H]4C[C@@H](F)C5=CC(=O)C=C[C@]5(C)[C@@]4(F)[C@@H](O)C[C@]3(C)[C@]2(C(=O)CO)O1`, for which the Potency entry was “inactive”.

`CC1(C)S[C@@H]2[C@H](NC(=O)COc3ccccc3)C(=O)N2C1C(=O)OCc1ccccc1` (some centres not stated): the Potency entry is “inactive”.

`O=C(c1ccco1)N1CCC2(CC1)CCN(c1ncccn1)CC2`: the Potency result was “inactive”.

Consider `CC(C)[C@@H]1NC(=O)[C@H](Cc2ccccc2)NC(=O)[C@@H](CC(=O)O)NC(=O)CNC(=O)[C@H](CCCNC(=N)N)NC1=O`, for which the Potency result was “inactive”.

Take `Cc1nc2cnc(N3CCNCC3)nc2n(Cc2ccc(F)cc2)c1=O`: the Potency result is “inactive”.

Take `CC(C)C1=CC2=CC[C@H]3[C@](C)(C(=O)O)CCC[C@]3(C)C2CC1` (some centres not stated): the Potency entry is “inactive”.

As to `O=C1CCN(Cc2ccc(-c3ccccc3)cc2)CCN1Cc1ccccn1`, the Potency result was “inactive”.

For the compound `c1cncc(-c2nc(N3CCNCC3)c3ccccc3n2)c1`, the Potency result is “inactive”.

As for `O=C(c1cccc(F)c1)N1CCC2(CCCN(Cc3ccncc3)C2)CC1`, the Potency result is “inactive”.

`COCCn1c(=O)c(-c2cccs2)nc2cncnc21`: the Potency entry was “inactive”.

Turning to `COc1ccc(CN2CCC3(CCC(CNC(=O)c4ccco4)O3)CC2)cc1OC` (configuration not stated), the Potency entry is “inactive”.

In the case of `c1ccc2cc(C3=NCCN3)ccc2c1`, the Potency entry was “inactive”.

As to `O=C1CCNCCN1[C@H](CO)Cc1ccccc1`, the Potency entry is “inactive”.

For `O=C(Oc1cc(OC(=O)c2ccccc2)c2c(c1)OC(c1ccc(OC(=O)c3ccccc3)c(OC(=O)c3ccccc3)c1)[C@@H](OC(=O)c1ccccc1)C2)c1ccccc1` (some centres not stated), the Potency entry is “inactive”.

Take `COCCn1c(=O)c(CCc2ccccc2)nc2cnc(N3CCNCC3)nc21`: the Potency entry was “inactive”.

In the case of `COc1cccc(CN2CCC3(CC2)c2ccccc2[C@@H](NC(=O)c2ccccc2OC)[C@@H]3O)c1`, the Potency entry was “inactive”.

Consider `C/C=C(/C)C(=O)OC1Cc2c(ccc3ccc(=O)oc23)OC1(C)C` (configuration not stated), for which the Potency entry was “inactive”.

`NNc1nnc(NN)c2ccccc12`: the Potency entry is “inactive”.

Take `Oc1c(Cl)cc(Cl)c(Cl)c1Cc1c(O)c(Cl)cc(Cl)c1Cl`: the Potency was 44.7 µM (active) and inactive.

Consider `CC1(C)C=CC(=O)[C@]2(C)C1CC(=O)[C@]1(C)C2CC[C@@]2(C)C(c3ccoc3)OC(=O)C3OC321` (some centres not stated), for which the Potency result is “inactive”.

Regarding `O=C(c1cccc(Cn2cccn2)c1)N1CCOc2c(cc(-c3csc4ccccc34)cc2OC2CCOC2)C1` (configuration not stated), the Potency result is “inactive”.

For `CN(C)c1ccc(-c2nc(NCCN3CCOCC3)c3ccccc3n2)cc1`, the Potency entry is “inactive”.

`Cc1ccc(-c2ncc(Cl)cc2-c2ccc(S(C)(=O)=O)cc2)cn1`: the Potency entry is “inactive”.

As to `N#C/C(=C\c1ccc(O)c(O)c1)C(=O)NCc1ccccc1`, the Potency entry was “inactive”.

Turning to `Cc1ccc2c(C)nc(N3CCCC(C(=O)NC(C)(C)CO)C3)nc2c1` (configuration not stated), the Potency entry was “inactive”.

In the case of `COc1ccc2c(c1)NC(=O)C2CC(=O)N1CCOc2c(cc(-c3cnc4ccccc4c3)cc2OC)C1` (configuration not stated), the Potency entry was “inactive”.

For the compound `COc1cc(=O)n2c(c1C(=O)NCc1ccco1)CCN(Cc1ccccc1)CC2`, the Potency result is “inactive”.

As to `Cc1cccc(CNc2cc(-c3ccccc3Cl)ncn2)c1`, the Potency entry was “inactive”.

As for `CC[C@H](C)CCCCC(=O)N[C@@H](CCN)C(=O)N[C@H](C(=O)N[C@@H](CCN)C(=O)N[C@H]1CCNC(=O)[C@H]([C@@H](C)O)NC(=O)[C@H](CCN)NC(=O)[C@H](CCN)NC(=O)[C@H](CC(C)C)NC(=O)[C@@H](CC(C)C)NC(=O)[C@H](CCN)NC1=O)[C@@H](C)O` (X4-[Dab]T[Dab][Dab][Dab][dL]L[Dab][Dab]T; lactam 4-C), the Potency result is “inactive”.

For `CC[C@H](C)CCCCC(=O)N[C@@H](CCN)C(=O)N[C@H](C(=O)N[C@@H](CCN)C(=O)N[C@H]1CCNC(=O)[C@@H]([C@H](C)O)NC(=O)[C@H](CCN)NC(=O)[C@H](CCN)NC(=O)[C@H](CC(C)C)NC(=O)[C@@H](CC(C)C)NC(=O)[C@H](CCN)NC1=O)[C@@H](C)O` (X4-[Dab]T[Dab][Dab][Dab][dL]L[Dab][Dab][dT]; lactam 4-C), the Potency entry was “inactive”.

`CC(C)N1C[C@@H](NCc2ccccc2O)C[C@H]1C(=O)N1CCN(c2cccc(C(F)(F)F)c2)CC1`: the Potency result was “inactive”.

For the compound `COc1ccc(CN2[C@@H](CC(=O)O)c3cc(F)ccc3S2(=O)=O)cc1`, the Potency result is “inactive”.

Regarding `C/C=C(\C)C(=O)O[C@H]1CC(C)=C2C(=O)C=C(C)C2[C@@H]2OC(=O)[C@@](C)(OC(=O)C=C(C)C)C21` (some centres not stated), the Potency entry is “inactive”.

Consider `COC1C[C@@H](O[C@@H]2C(C)C(=O)OC(C)C(C)C(O)C(C)C(=O)[C@@]3(CO3)CC(C)C(OC3OC(C)CC(N(C)C)C3O)C2C)OC(C)[C@@H]1O` (some centres not stated), for which the Potency entry was “inactive”.

With `O=c1ccn([C@@H]2O[C@H](COP(=O)(O)OP(=O)(O)OP(=O)(O)O)[C@@H](O)[C@H]2O)c(=O)[nH]1`, the Potency result is “inactive”.

On to `CC(=O)N1CCC2(CCCN(Cc3ccccc3)C2)CC1`, for which the Potency result was “inactive”.

With `O=C1c2ccccc2C(=O)C1c1ccccc1`, the Potency entry was “inactive”.

In the case of `O=S(O)CNc1ccc(S(=O)(=O)c2ccc(NCS(=O)O)cc2)cc1`, the Potency result is “inactive”.

Regarding `COc1ccc2c(c1)CCc1cnc(-n3ncc(C(=O)NCCN4CCOCC4)c3C)nc1-2`, the Potency result was “inactive”.

For the compound `CS(=O)(=O)N1CCC2(CC1)CN(Cc1cc(C(F)(F)F)cc(C(F)(F)F)c1)C2`, the Potency result is “inactive”.

On to `COc1ccc2[nH]cc(CCNc3ncnc4ccc(-c5ccc(C(=O)N(C)C)cc5)cc34)c2c1`, for which the Potency entry is “inactive”.

Turning to `CC(C)c1cnc(NC(=O)Cc2ccccc2)s1`, the Potency entry was “inactive”.

Turning to `CN1C(=O)CN2CCc3ccccc3C2c2cc(Cl)ccc21` (configuration not stated), the Potency result is “inactive”.

Regarding `Cn1cc(-c2nc3cnc(N4CCNCC4)nc3n(CCC#N)c2=O)c2ccccc21`, the Potency entry is “inactive”.

On to `COc1ncc2nc(-c3ccc(Cl)cc3)c(=O)n(-c3ccccc3)c2n1`, for which the Potency entry is “inactive”.
